# Data as given in the supplement of paper PMC10127200.
# Counter-ions that a name gives are not always drawn.
# Test system: 786-O
# Test: Euclidean distance of Cell Painting phenotypic profile (signed KS, 77 features) to DMSO centroid (dimensionless distance); 5 or 10 uM (library dependent); higher = stronger phenotypic change vs DMSO (phenoactivity)
# Settings: 48 h
# Outline: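 Harmony extracted 77 features from 20X confocal images (9 fields/well) of stained cells, scoring each as a signed Kolmogorov-Smirnov statistic against same-plate vehicle wells. The cells, five cancer lines and a healthy fibroblast line, had received library compounds for 48 h at 10 or 5 uM depending on library, with 0.1% DMSO final. Phenoactivity is the Euclidean distance from each plate-position-corrected, correlation-weighted, top-dose replicate-averaged profile to the median vehicle profile.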
row,SMILES,Euclidean distance
1,CN(C)c1ccc(O)c2c1C[C@H]1C[C@H]3[C@H](N(C)C)C(O)=C(C(N)=O)C(=O)[C@@]3(O)C(O)=C1C2=O [Minocycline HCl],1.46
2,Clc1ccc(CCCOCCCN2CCCCC2)cc1 [Pitolisant hydrochloride],0.716
3,Clc1ccc(C(c2ccccc2Cl)C(Cl)Cl)cc1 (stereo not given) [Mitotane],0.994
4,CCOCC(O)COc1ccc(NC(=O)CC[S+](C)C)cc1 (stereo not given) [Suplatast Tosylate],1.48
5,Cc1onc(-c2ccccc2)c1C(=O)N[C@@H]1C(=O)N2[C@@H]1SC(C)(C)[C@@H]2C(=O)O [Oxacillin sodium monohydrate],1.39
6,NCC(=O)CCC(=O)O [5-Aminolevulinic acid HCl],1.2
7,NS(=O)(=O)c1cc2c(cc1Cl)NC(C1CC3C=CC1C3)NS2(=O)=O (stereo not given) [Cyclothiazide],1.37
8,CC(C)N1CCN(Cc2cnc(-c3cc(-c4cccc5[nH]ccc45)cc4[nH]ncc34)o2)CC1,3.29
9,CC1(C)O[C@H]2CC(=O)OC[C@]23[C@H]2CC[C@@]4(C)[C@H](c5ccoc5)OC(=O)[C@H]5O[C@]54[C@]2(C)C(=O)C[C@@H]13 [Limonin],0.804
10,COc1ccc(C2CC(=O)c3c(O)cc(OC4OC(COC5OC(C)C(O)C(O)C5O)C(O)C(O)C4O)cc3O2)cc1OC (stereo not given) [Methyl-Hesperidin],0.924
11,CC1(C)S[C@@H]2[C@H](NC(=O)Cc3ccccc3)C(=O)N2[C@H]1C(=O)O.CCN(CC)CCOC(=O)c1ccc(N)cc1 [Penicillin G Procaine],0.821
12,CN1CCCN=C1/C=C/c1cccs1 [Pyrantel Pamoate],1.65
13,O=C(Nc1ccc(-c2ccnc(Nc3ccc(N4CCOCC4)cc3)n2)cc1)C1CCCN1 (stereo not given),0.834
14,NC(=O)[C@@H]1CC[C@@H]2CN1C(=O)N2OS(=O)(=O)O [Avibactam sodium],1.03
15,CC(C)(C(=O)c1cccnc1)c1cccnc1 [Metyrapone],1.56
16,O=C(OC[C@H]1O[C@@H](OC(=O)c2cc(O)c(O)c(OC(=O)c3cc(O)c(O)c(O)c3)c2)[C@H](OC(=O)c2cc(O)c(O)c(OC(=O)c3cc(O)c(O)c(O)c3)c2)[C@@H](OC(=O)c2cc(O)c(O)c(OC(=O)c3cc(O)c(O)c(O)c3)c2)[C@@H]1OC(=O)c1cc(O)c(O)c(OC(=O)c2cc(O)c(O)c(O)c2)c1)c1cc(O)c(O)c(OC(=O)c2cc(O)c(O)c(O)c2)c1 [Tannic acid],0.956
17,CN(C)CCOc1ccc(/C(=C(/CCCl)c2ccccc2)c2ccccc2)cc1 [Toremifene Citrate],1.72
18,O=C(O[C@H]1CN2CCC1CC2)N1CCc2ccccc2[C@@H]1c1ccccc1 [Solifenacin succinate],1.31
19,CCN(c1cc(-c2ccc(CN3CCOCC3)cc2)cc(C(=O)NCc2c(C)cc(C)[nH]c2=O)c1C)C1CCOCC1 [Tazemetostat (EPZ-6438)],0.99
20,CC(C)(Oc1ccc(C(=O)c2ccc(Cl)cc2)cc1)C(=O)O [Choline Fenofibrate],0.954

row,SMILES,Euclidean distance
1,CC(C)(O)CC(=O)NCCn1ccc2ncnc(Nc3ccc(Oc4cccc(C(F)(F)F)c4)c(Cl)c3)c21,1.98
2,O=C(c1cccc(Cl)c1F)N1CCN(Cc2cccc(Nc3nccs3)n2)CC1,2.99
3,C[N+](C)(C)CCOC(N)=O [Carbachol],1.07
4,CC(C)OC(=O)CCC/C=C\C[C@@H]1[C@@H](/C=C/[C@@H](O)COc2cccc(C(F)(F)F)c2)[C@H](O)C[C@@H]1O [Travoprost],0.945
5,CCOc1cc(N)c(Cl)cc1C(=O)NCC1CN(Cc2ccc(F)cc2)CCO1 (stereo not given) [Mosapride],1.2
6,CC1(C)C2CCC1(C)C(O)C2 (stereo not given) [Borneol],1.17
7,Nc1nc(F)nc2c1ncn2[C@@H]1O[C@H](CO)[C@@H](O)[C@@H]1O [Fludarabine],1.67
8,NNc1nncc2ccccc12 [Hydralazine HCl],1.33
9,CC(C)Cc1ccc(C(C)C(=O)OCc2ccccn2)cc1 (stereo not given) [Ibuprofen piconol],1.39
10,CC(C)(Sc1cc(C(C)(C)C)c(O)c(C(C)(C)C)c1)Sc1cc(C(C)(C)C)c(O)c(C(C)(C)C)c1 [Probucol],0.793
11,CC(C)c1cc(C(=O)N2Cc3ccc(CN4CCN(C)CC4)cc3C2)c(O)cc1O,3.5
12,CN1[C@@H](CC(=O)c2ccccc2)CCC[C@H]1C[C@H](O)c1ccccc1 [Lobeline hydrochloride],1.09
13,COc1cc2c(cc1OC)[C@H]1C[C@@H](OC(=O)[C@@H](N)C(C)C)[C@H](CC(C)C)CN1CC2 [Valbenazine tosylate],0.826
14,Cc1c(C(=O)N2CCOc3ccc(-c4ccc(N)nc4)cc3C2)ccc(S(C)(=O)=O)c1F,2.49
15,C[C@@H](c1ncncc1F)[C@](O)(Cn1cncn1)c1ccc(F)cc1F [Voriconazole],1.9
16,CN(C)CC/C=C1/c2ccccc2COc2ccc(CC(=O)O)cc21 [Olopatadine HCl],0.847
17,NCC(=O)Nc1ccc(-n2nc(C(F)(F)F)cc2-c2ccc3c(ccc4ccccc43)c2)cc1,1.57
18,COc1cc2c(Oc3ccc(NC(=O)C4(C(=O)Nc5ccc(F)cc5)CC4)cc3F)ccnc2cc1OCCCN1CCOCC1,1.39
19,Cc1cn([C@H]2C[C@H](N=[N+]=[N-])[C@@H](CO)O2)c(=O)[nH]c1=O [Zidovudine],1.52
20,COc1cc2nc(N3CCN(C(=O)c4ccco4)CC3)nc(N)c2cc1OC [Prazosin HCl],0.833
